Test results as given in PubChem BioAssay AID449762 (Southern Research Specialized Biocontainment Screening …, 2010).
The campaign covered roughly 330,000 compounds. About 1,900 (0.58%) were called active. Roughly 4% stayed inconclusive and do not appear here. The list is a sample of the results. Results with a measured potency or affinity are listed apart. Unmarked numbers belong to inactive results. No stated cut-off is given here; in the data, inconclusive means inhibition above about 70% without an active follow-up result; inactive means below that.

Assay: M. tuberculosis growth inhibition, HTS (AID 449762);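 further: bacterial growth assessed after seven days of incubation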
Settings: M. tuberculosis H37Rv growth inhibition, 7H9 media; at 25 µM; stronger effect = higher value

Compared with `Cc1ccc(N2CC(C(=O)Nc3cccc(C(=O)NC4CC4)c3)CC2=O)cc1` (stereo unspecified), `Cc1ccc(C(=O)Nc2ccccc2C(=O)N2CCCCC2C)cc1` (stereo unspecified) is higher in inhibition: -1.62% for the first, -0.75% for the second.

Compared with `C/C(=N\Nc1nncc2ccccc12)c1ccc(O)cc1`, `C/C(=N\Nc1ccc(S(=O)(=O)N2CCCCC2)cn1)c1ccc(O)cc1` is lower in inhibition: 13.3% for the first, -0.43% for the second.

Going from `COc1ccc(CC(=O)Oc2ccccc2C)cc1` to `COc1ccc(NC(=O)c2nc[nH]c2C(=O)N(C)Cc2ccccc2)cc1`, the inhibition falls from 10.5% to 9.08%.

Going from `CCN(CC)c1ccc(/C=N/NC(=O)c2ccc3nc[nH]c3c2)cc1` to `COc1ccccc1OCC(=O)Nc1ccc(S(=O)(=O)N(C)c2ccccc2)cc1`, the inhibition falls from 5.47% to -13.2%.

Compared with `CNC(=O)COc1coc(CN2CCN(c3ccccc3)CC2)cc1=O`, `COCC(=O)Nc1ccc(N2CCOCC2)c(S(=O)(=O)Nc2ccccc2OC)c1` is higher in inhibition: -6.51% for the first, 1.36% for the second.

Going from `CC(NC(=O)/C(=C\c1cccc([N+](=O)[O-])c1)NC(=O)c1ccco1)C(=O)O` (stereo unspecified) to `COC(=O)CC1C(=O)NCCN1C(=O)c1ccc([N+](=O)[O-])cc1` (stereo unspecified), the inhibition falls from 2.24% to -0.41%.

Compared with `CCOC(=O)c1c(NC(=O)c2cc(-c3cccc(O)c3)on2)sc(C(C)=O)c1C`, `CCOC(=O)c1sc2c(c1C)C(c1cccs1)C1=C(CCCC1=O)N2` (stereo unspecified) is higher in inhibition: 2.98% for the first, 11.9% for the second.

Compared with `Cc1oc2c(CN3CCCC(C)C3)c(O)ccc2c(=O)c1-c1ccccc1` (stereo unspecified), `CC1CCCCN1Cc1c(O)ccc2c(=O)c(-c3nc4ccccc4s3)coc12` (stereo unspecified) is higher in inhibition: 0.44% for the first, 6.43% for the second.

Going from `Cc1cccc(-n2nnnc2SCC(=O)N(CC(C)C)c2c(N)n(CC(C)C)c(=O)[nH]c2=O)c1` to `Cc1cc(C(=O)CSc2nnnn2C)c(C)n1CCc1ccc(Cl)cc1`, the inhibition rises from 1.22% to 4.63%.

Going from `CC(C)Cc1nc2oc3c(NCC(C)O)ncnc3c2c2c1CCCC2` (stereo unspecified) to `CC(C)Cc1nc2oc3c(Cl)ncnc3c2c2c1CCCC2`, the inhibition rises from 2.05% to 2.35%.

Going from `CC(C)c1ccc(CCNC(=O)c2cccc(S(=O)(=O)N3CCN(C)CC3)c2)cc1` to `COc1cccc(/C(C)=N/Nc2ccc(S(=O)(=O)N3CCCCC3)cn2)c1`, the inhibition rises from -4.06% to -2.89%.

First: O=C1CCN(CCc2ccccc2)CCN1[C@H](CSc1ccccc1)Cc1ccccc1
Second: CCCN1CCC(=O)N([C@H](CSc2ccc(OC)cc2)Cc2ccccc2)CC1
The inhibition of the first is higher: 13.6% for the first, 0.11% for the second.

Going from `Cc1cc(C(=O)CSc2nc(N)cc(N)n2)c(C)n1CC1CCCO1` (stereo unspecified) to `Cc1cc(C(=O)CSc2nnc(N)s2)c(C)n1CCc1ccc(Cl)cc1`, the inhibition rises from -3.69% to 9.47%.

Going from `CCn1c(=O)c2cc(C(=O)NC(C)C)sc2c2ccccc21` to `CCc1cc(C(=O)Nc2ccccc2)cs1`, the inhibition falls from -0.74% to -4.05%.

Compared with `Cc1c(OCc2nn[nH]n2)ccc2c3c(c(=O)oc12)CCCC3`, `O=c1[nH]nnc2sc3c(c12)CCCC3` is higher in inhibition: -3.72% for the first, 1.62% for the second.

First: COc1nc(-c2ccccc2)cc(C(F)(F)F)n1
Second: COc1ccccc1-c1cc(C(F)(F)F)nc(S(C)(=O)=O)n1
The inhibition of the first is lower: -3% for the first, 2.66% for the second.

First: O=C(NC(=S)Nc1ccc(CN2CCOCC2)cc1)c1cc2ccccc2o1
Second: CC(=O)Nc1ccc(S(=O)(=O)Nc2ccccc2N2CCOCC2)cc1
The inhibition of the first is higher: 68.5% for the first, 5.3% for the second.

Going from `COc1ccc(-n2c(-c3ccc(Br)cc3)n[nH]c2=S)cc1` to `COc1ccc(C(=O)C2CCN(CC(=O)Nc3ccc(C)cc3)CC2)cc1`, the inhibition rises from 7.43% to 8.88%.

Going from `C=CCN(c1nc(C)cc(OC)n1)S(=O)(=O)c1ccccc1` to `COc1cc(NS(=O)(=O)c2ccc(NC(=S)NC(=O)c3sc4ccccc4c3Cl)cc2)nc(OC)n1`, the inhibition rises from -6.07% to -0.21%.

First: CC(OC(=O)/C=C/c1ccc2ccccc2n1)C(=O)Nc1ccc(S(N)(=O)=O)cc1 (stereo unspecified)
Second: CC(OC(=O)/C=C/c1ccc2ccccc2n1)C(=O)N(C)c1ccccc1 (stereo unspecified)
The inhibition of the first is higher: 11.9% for the first, -4.67% for the second.

Compared with `NC(=O)c1ccccc1OCC(=O)Nc1cccnc1Cl`, `Cc1onc(-c2ccccc2Cl)c1C(=O)Nc1cccc2cccnc12` is higher in inhibition: 2.44% for the first, 14.3% for the second.

Compared with `CCCc1ccc(Oc2cc(N3CCOCC3)nc(-c3ccccc3)n2)cc1`, `O=C(c1cc(-c2cccc(Cl)c2)nc2ccccc12)N1CCCC1` is lower in inhibition: 17.9% for the first, 4.01% for the second.

Going from `CN(/N=C/c1cc(Br)cc(Br)c1O)c1ccccc1` to `O=C(O)c1cccc(N/N=C/c2cc(Br)cc(Br)c2O)c1`, the inhibition falls from 3.99% to -15.9%.

First: CCCCn1c2c(c(=N)c3c1CCC3)CCC2
Second: CCCCCCn1c2c(c(=N)c3c1CCC3)CCC2
The inhibition of the first is higher: -1.93% for the first, -4.99% for the second.

First: Cc1noc(C)c1COC(=O)COc1ccc(C#N)cc1
Second: Cc1ccc(OCC(=O)OCc2c(C)noc2C)cc1C
The inhibition of the first is higher: 6.51% for the first, 3.24% for the second.

Compared with `COc1ccc(/C=C/C(=O)OCC(=O)NCC2CCCO2)cc1` (stereo unspecified), `O=C(COC(=O)/C=C/c1ccc(F)cc1)NCC1CCCO1` (stereo unspecified) is higher in inhibition: 2.24% for the first, 6.52% for the second.

First: Cc1noc(C)c1CSc1nnc(-c2ccccc2)n1N
Second: Cc1ncc(CSc2nnnn2-c2ccccc2)c(N)n1
The inhibition of the first is higher: 6.07% for the first, 1.43% for the second.

Going from `CCOC(=O)Nc1ccc(C)cc1Br` to `Cc1cc(C)cc(NC(=O)c2cccn2-c2ncc(C(F)(F)F)cc2Cl)c1`, the inhibition rises from -1.99% to 6.22%.

Compared with `NC1=NC(=O)/C(=C/C=C/c2cccs2)S1`, `Cc1ccc(-c2csc(NC(=O)CN3CCC(C(N)=O)CC3)n2)cc1` is lower in inhibition: 18.7% for the first, 2.15% for the second.

Compared with `COc1ccc(C(=O)Nc2c(N)nc(SCC(=O)NCC3CCCO3)[nH]c2=O)cc1` (stereo unspecified), `CCOC(=O)CNC(=O)CNC(=O)c1ccc(OCC(C)C)cc1` is higher in inhibition: 11.2% for the first, 22.7% for the second.

Compared with `CCN(CC)C(=O)c1sc2nc(Cc3ccccc3)[nH]c(=O)c2c1C`, `CCN(CC)C(=O)c1sc2nc(-c3ccncc3)[nH]c(=O)c2c1C` is lower in inhibition: 4.02% for the first, -4.66% for the second.

Compared with `COc1ccc(-n2c(O)c(/C=C3\C=Nc4ccc(Br)cc43)c(=O)[nH]c2=O)c(OC)c1`, `COc1ccc(OC)c(C2CC(c3c(-c4ccccc4)c4cc(Cl)ccc4[nH]c3=O)=NN2S(C)(=O)=O)c1` (stereo unspecified) is higher in inhibition: -3.48% for the first, 44.4% for the second.

Compared with `CCn1c(CSc2nnc(-c3ccc4c(c3)OCO4)o2)nc2cc(S(=O)(=O)N(C)C)ccc21`, `O=c1c(O)c(-c2ccc3c(c2)OCO3)oc2ccccc12` is higher in inhibition: -2.02% for the first, 35.4% for the second.

Compared with `COc1ccc(C2CC(c3c(-c4ccccc4)c4cc(Cl)ccc4[nH]c3=O)=NN2S(C)(=O)=O)cc1OC` (stereo unspecified), `COc1cc2c(cc1NC(=O)COC(=O)[C@@H](NS(=O)(=O)c1ccccc1)C(C)C)oc1ccccc12` is lower in inhibition: 7.95% for the first, 6.17% for the second.

Compared with `O=C(NCc1cccnc1)c1noc2c1CCCC2`, `Cc1cccc(-n2ncc3c2CCCC3NC(=O)C2=CC(=O)CC(C)(C)O2)c1C` (stereo unspecified) is higher in inhibition: -1.71% for the first, -0.85% for the second.

Compared with `CCOC(=O)c1nsnc1NCCCl`, `NC(=O)CCNC(=O)c1ccc(Cl)cc1` is lower in inhibition: 4.35% for the first, -5.92% for the second.

Going from `CCCN(CCC)CCCNC(=O)c1cn(CC)c2ccc(S(=O)(=O)N3CCOCC3)cc2c1=O` to `CCCCN(C)CCCNC(=O)c1cn(CC)c2ccc(S(=O)(=O)N3CCOCC3)cc2c1=O`, the inhibition falls from 3.73% to 3.29%.

Going from `Cc1ccc(S(=O)(=O)n2nc(OC(=O)c3ccccc3F)cc2N)cc1` to `O=S(=O)(Nc1ccc(Cl)cn1)c1ccc(F)cc1`, the inhibition falls from 1.24% to -1.48%.

First: Cc1ccc(-c2oc3ccccc3c(=O)c2O)cc1
Second: Cc1ccc(C(=O)Nc2ccccc2NC(=O)c2ccc(C)o2)o1
The inhibition of the first is higher: 27.6% for the first, 7.31% for the second.

First: Cn1c(=O)c2c(nc(NCc3ccc4c(c3)OCO4)n2C)n(C)c1=O
Second: Cn1cc(S(=O)(=O)N2CCC3(CC2)OCCO3)c(=O)n(C)c1=O
The inhibition of the first is lower: -2.77% for the first, -0.14% for the second.

Compared with `COc1ccccc1CCNC(=O)C(=O)Nc1cc2c3c(c1)CC(=O)N3CCC2`, `COC(=O)C1=C(c2ccc(OC)c(OC)c2)C[C@@H]2CC[C@H]1N2C(=O)NC1Cc2ccccc2C1` is lower in inhibition: 57.3% for the first, -10% for the second.

First: O=C(CSc1nnc(CNC(=O)c2ccccc2)o1)c1ccc(Cl)cc1
Second: O=C(O)Cn1c(SCc2ccccc2)nc2ccccc21
The inhibition of the first is lower: 1.96% for the first, 2% for the second.

Compared with `O=C(O)CCSc1ccccn1`, `O=C(O)CSc1ccccn1` is higher in inhibition: -6.45% for the first, 2.15% for the second.

Going from `Clc1ccc(N2CCNCC2)nn1` to `Cc1ccc(NC(=O)CN2C(=O)C3CC=CCC3C2=O)cc1S(=O)(=O)N1CCOCC1` (stereo unspecified), the inhibition rises from -10.1% to -2.53%.

First: COc1cc(NC(=O)c2c(-c3ccccc3Cl)noc2C)c2ncccc2c1
Second: Cc1ccc(N(CC(=O)Nc2cc(C)cc(C)c2)S(=O)(=O)c2c(C)noc2C)cc1
The inhibition of the first is lower: -6.92% for the first, 6.89% for the second.

First: CC1=C(C(=O)OCc2ccccc2)C(c2cccc(F)c2)NC(=O)N1 (stereo unspecified)
Second: O=C(O)CCn1c(SCc2ccccc2)nc2ccccc21
The inhibition of the first is lower: -8.13% for the first, 2.64% for the second.

Going from `O=C(OCC(=O)C12CC3CC(CC(C3)C1)C2)c1ccccc1O` to `COC(=O)N/N=C(C)/C=C/c1ccccc1`, the inhibition falls from 6.66% to -8.99%.

Going from `CN(C)C(=O)c1cccn1-c1ncc(C(F)(F)F)cc1Cl` to `CC(/C=C/c1ccccc1)=N\NC(=S)NC(C)C`, the inhibition rises from -4.51% to 28.1%.
